Earlier results as cited in PubChem BioAssay AID977611.
Screen size: about 3,900 compounds; about 3,900 (100%) were called active. Cut-off not given; nearly all actives show Kd up to about 4200 µM. So high a share suggests a set chosen from earlier hits. This is one part of the list. Numbered stars: 1 amine (or outer) side, 2 acyl side, 3 side chain; on linkers, the order of the positions; unused ones are H or OH. *1 amine or outer side, *2 acyl side, *3 side chain or, on linkers, in order; H or OH if unused. Where a SMILES comes first, the peptide text is derived from it. Non-standard residues stand in square brackets, D forms with d. Square brackets hold non-standard residues; d marks the D form. Residues, ends and D or L forms follow the SMILES beside them. Peptide text beside a SMILES is read from it. [ ]: non-standard residue; d: D form. X1 = O=C([C@H](Cc1ccc(O[P+](O)(O)O)cc1)N[*:1])[*:2]; Thr(P(OH)3+) = C[C@@H](O[P+](O)(O)O)[C@H](N)C(=O)O; Orn(CH(NH2)2) = NC(N)NCCC[C@H](N)C(=O)O; ΔPro = O=C(O)[C@@H]1C=CCN1

Experiment: PubChem AID 977611
Conditions: PDB protein-ligand complexes, literature Kd

For H-AETFYVD-OH, the Kd (protein: protease, tethered dimer, PDB entry 4ep2) is listed as 4430 nM (active).

In the case of H-AEVFYVDGA-OH, the Kd (protein: HIV-1 protease, PDB entry 2nxl) is listed as 540 nM (active).

In the case of H-ATFYVA-OH, the Kd (protein: protease, tethered dimer, PDB entry 4eqj) is listed as 2520 nM (active).

For H-AQTFYVDG-OH, the Kd (protein: HIV-1 protease, PDB entry 2nxm) is given as 6400 nM (active).

For CC(C)[C@H](NC(=O)[C@H](Cc1ccc(O)cc1)NC(=O)[C@H](CC(N)=O)NC(=O)CN)C(=O)N[C@H](C(=O)N[C@H](C(=O)N[C@@H](Cc1ccc(O[P+](O)(O)O)cc1)C(=O)N[C@@H](C)C(=O)O)[C@@H](C)O)C(C)C (H-GNYVVT[X1]A-OH), the Kd (protein: phosphotyrosine (pTyr) scaffold Fab, PDB entry 4jfx) is listed as 360 nM (active).

In the case of CC[C@H](C)[C@H](NC(=O)[C@H](CCC(=O)O)NC(=O)[C@H](CCC(=O)O)NC(=O)[C@H](Cc1ccccc1)NC(=O)[C@H](CC(=O)O)NC(=O)CN)C(=O)N1CC=C[C@H]1C(=O)NCC(=O)N[C@@H](CCC(=O)O)C(=O)N[C@@H](Cc1ccc(O)cc1)C(=O)N[C@@H](C)C(=O)O (H-GDFEEI[ΔPro]GEYA-OH), the Kd (protein: thrombin alpha, PDB entry 1a3e) is listed as 3.5 nM (active).

For COc1cc2c(c(OC)c1OC)C1=CCC(=O)C(=O)C=C1[C@@H](NC(C)=O)CC2, the Kd (protein: Bromodomain-containing protein 4, BRD4(1), PDB entry 4lys) is given as 46000 nM (active).

For COc1cc(/C=C/CO)ccc1O, the Kd (protein: Coniferyl alcohol 9-O-methyltransferase, PDB entry 4e70) is listed as 5260 nM (active).

In the case of CC(C)[C@H](NC(=O)[C@H](Cc1ccc(O)cc1)NC(=O)[C@H](CC(N)=O)NC(=O)CNC(=O)[C@@H](N)CCCCN)C(=O)N[C@H](C(=O)N[C@H](C(=O)N[C@@H](CO[P+](O)(O)O)C(=O)O)[C@@H](C)O)C(C)C, the Kd (protein: phosphoserine/threonine (pSTAb) scaffold Fab, PDB entry 4jg0) is listed as 172 nM (active).

In the case of CC(C)[C@H](NC(=O)[C@H](Cc1ccc(O)cc1)NC(=O)[C@H](CC(N)=O)NC(=O)CNC(=O)[C@@H](N)CCCCN)C(=O)N[C@H](C(=O)N[C@H](C(=O)N[C@H](C(=O)N[C@@H](Cc1cnc[nH]1)C(=O)O)[C@@H](C)O[P+](O)(O)O)[C@@H](C)O)C(C)C (H-KGNYVVT[Thr(P(OH)3+)]H-OH), the Kd (protein: phosphoserine/threonine (pSTAb) scaffold Fab, PDB entry 4jg1) is listed as 232 nM (active).

For CC(C)[C@H](NC(=O)[C@H](Cc1ccc(O)cc1)NC(=O)[C@H](CC(N)=O)NC(=O)CNC(=O)[C@@H](N)CCCCN)C(=O)N[C@H](C(=O)N[C@H](C(=O)N[C@@H](CO[P+](O)(O)O)C(=O)N[C@@H](Cc1cnc[nH]1)C(=O)O)[C@@H](C)O)C(C)C, the Kd (protein: phosphoserine (pSAb) scaffold Fab, PDB entry 4jfz) is given as 71 nM (active).

For C[C@@H]1O[C@@H](Oc2c(-c3ccc(O)c(O)c3)oc3cc(O)cc(O)c3c2=O)[C@H](O)[C@H](O)[C@H]1O, the Kd (protein: Ribosomal protein S6 kinase alpha-3, PDB entry 4gue) is given as 5800 nM (active).

For Cc1cc(=N)c2ccccc2n1CCCCCCCC/C=C/N1c2ccccc2C(N)=CC1C (stereo not given), the Kd (protein: Chitinase A, PDB entry 3arp) is given as 70 nM (active).

In the case of Cc1cc(=N)c2ccccc2n1CCCCCCCCCCN1c2ccccc2C(N)=CC1C (stereo not given), the Kd (protein: Chitinase A(W275G mutant), PDB entry 3art) is listed as 37000 nM (active).

For CC1=CC(N)c2ccccc2N1CCCCCCCCCCN1c2ccccc2C(N)=CC1C (stereo not given), the Kd (protein: Putative regulatory protein, PDB entry 3vw0) is listed as 21200 nM (active).

In the case of CCOc1cc(C(=O)O)nc2c(NC(=O)c3cc(O)c4cccc(NC(=O)c5cc(O)c6cccc(NC(=O)c7cc(OCC(C)C)c8cccc(NC(=O)NCCCCOc9cccc(CNC(=O)c%10ccc(S(N)(=O)=O)cc%10)c9)c8n7)c6n5)c4n3)cccc12, the Kd (protein: Human Carbonic Anhydrase II, PDB entry 4lp6) is listed as 5.36 nM (active).

In the case of OS(O)(O)OC1C(OS(O)(O)O)C(OS(O)(O)O)C(OS(O)(O)O)C(OS(O)(O)O)C1OS(O)(O)O (stereo not given), the Kd (protein: HISTIDINE ACID PHOSPHATASE, PDB entry 4aro) is listed as 160 nM (active).

For Cc1cc(OCCCS(C)(=O)=O)cc(C)c1-c1cccc(COc2ccc3c(c2)OC[C@H]3CC(=O)O)c1, the Kd (protein: Free fatty acid receptor 1,Lysozyme hGPR40(L42A,F88A,G103A,Y202F mutant), PDB entry 4phu) is given as 12 nM (active).

For CN(C)CCCn1cc(C2C(=O)NC(=O)C2c2c[nH]c3ccccc23)c2ccccc21 (stereo not given), the Kd (protein: human PIM1 kinase domain, PDB entry 1xws) is listed as 10 nM (active).

In the case of C[C@H]1O[C@@H](c2cccc(O)c2O)N[C@@H]1C(=O)NCCCN(CCCNC(=O)c1cccc(O)c1O)C(=O)[C@H]1N[C@H](c2cccc(O)c2O)O[C@@H]1C, the Kd (protein: Ferric vibriobactin ABC transporter, periplasmic ferric vibriobactin-binding protein, PDB entry 3r5t) is given as 2.65 nM (active).

For CN(C)C1=CCN(Cc2ccc(CCCCc3ccc(Cn4cnc5c(N)ncnc54)cc3)cc2)C=C1, the Kd (protein: CHOLINE KINASE ALPHA, PDB entry 3zm9) is given as 38 nM (active).

For CC[C@H](C)[C@H](NC(=O)[C@H](CC(=O)O)NC(=O)[C@H](CS)NC(=O)[C@H](CCC(N)=O)NC(=O)[C@@H](NC(=O)CNC(=O)[C@@H](NC(=O)[C@@H](NC(=O)[C@H](CO)NC(=O)[C@H](CO)NC(=O)[C@H](C)N)[C@@H](C)O)[C@@H](C)O)[C@@H](C)O)C(N)=O (H-ASSTTGTQCDI-NH2), the Kd (protein: Dynein light chain 1, cytoplasmic LC8, PDB entry 4qh8) is listed as 12800 nM (active).

For CC[C@H](C)[C@H](NC(=O)[C@@H](NC(=O)[C@H](CC(C)C)NC(=O)[C@@H](N)CO)[C@@H](C)O)C(=O)N[C@@H](Cc1ccc(O[P+](O)(O)O)cc1)C(=O)N[C@@H](C)C(=O)N[C@@H](CCC(N)=O)C(=O)N[C@H](C(=O)N[C@@H](CCC(N)=O)C(=O)N[C@@H](CCCCN)C(=O)O)C(C)C (H-SLTI[X1]AQVQK-OH), the Kd (protein: EWS/FLI1 activated transcript 2(ETA-2), PDB entry 1i3z) is listed as 131 nM (active) and the Kd (protein: SAP, PDB entry 1d4w) is listed as 120 nM (active).

For CC[C@H](C)[C@H](NC(=O)[C@H](CO)NC(=O)[C@H](CO)NC(=O)[C@H](CCC(N)=O)NC(=O)[C@@H](NC(=O)[C@H](CCC(N)=O)NC(=O)[C@H](CCCNC(N)N)NC(=O)[C@H](Cc1ccccc1)NC(=O)[C@@H](NC(=O)[C@@H](N)CCCNC(N)N)[C@@H](C)O)C(C)C)C(=O)N[C@@H](CO)C(=O)N[C@@H](CC(=O)O)C(=O)N[C@@H](Cc1ccccc1)C(=O)N[C@@H](Cc1ccc(O)cc1)C(=O)N[C@@H](CC(=O)O)C(=O)O (H-[Orn(CH(NH2)2)]TF[Orn(CH(NH2)2)]QVQSSISDFYD-OH), the Kd (protein: Lipoprotein outS, PDB entry 4k0u) is listed as 55 nM (active).

For Ac-SISYTDEIEEEDYD-OH, the Kd (protein: Fibronectin, PDB entry 4pz5) is listed as 121 nM (active).

For CC(C)C[C@H](NC(=O)[C@H](CC(C)C)NC(=O)[C@H](CC(N)=O)NC(=O)[C@@H](NC(=O)[C@H](C)NC(=O)[C@H](CCCCN)NC(=O)[C@H](CO)NC(=O)[C@H](CCCCN)NC(=O)[C@@H](NC(=O)[C@@H](N)CC(C)C)C(C)C)[C@@H](C)O)C(=O)N[C@H](C=O)Cc1ccc(O)cc1 (H-LVKSKATNLLY-aldehyde), the Kd (protein: ATP-Dependent Clp Protease Adapter Protein ClpS, PDB entry 2w9r) is listed as 4800 nM (active).

For CC[C@H](C)[C@H](NC(=O)[C@H](Cc1ccccc1)NC(=O)[C@@H](NC(=O)[C@H](CO)NC(=O)[C@H](CO)NC(=O)[C@H](C)NC(=O)[C@@H](NC(=O)[C@@H](N)CCCNC(N)N)C(C)C)C(C)C)C(=O)N[C@H](C(=O)O)[C@@H](C)O (H-[Orn(CH(NH2)2)]VASSVFIT-OH), the Kd (protein: Filamin-A, PDB entry 2w0p) is given as 300 nM (active).

For H-YAESGIQTDL-OH, the Kd (protein: Dynein light chain 1, cytoplasmic, PDB entry 4ds1) is listed as 17900 nM (active).

In the case of CC[C@H](C)[C@H](NC(=O)[C@@H](NC(=O)[C@H](CC(C)C)NC(=O)[C@H](CO)NC(=O)[C@@H](N)CCCCN)[C@@H](C)O)C(=O)N[C@@H](Cc1ccc(O)cc1)C(=O)N[C@@H](C)C(=O)N[C@@H](CCC(N)=O)C(=O)N[C@H](C(=O)N[C@@H](CCC(N)=O)C(=O)N[C@@H](CCCCN)C(=O)O)C(C)C (H-KSLTIYAQVQK-OH), the Kd (protein: SAP, PDB entry 1d4t) is given as 650 nM (active).
